Measurements as given in PubChem BioAssay (EPA / NIEHS).
Activity calls are given as the source filed them. How the source made its calls: active means hit-call score of the fitted dose curve at least 0.9, where 1 is the maximum; inactive means score below 0.9.

Assay: BSK_SAg_Proliferation: Cell Proliferation Assessment in the BioMAP Diversity Plus: SAg Assay (AID 2283095)
Conditions: primary human HUVEC with PBMC
Procedure: BSK_SAg is a cell-based, multiplexed-readout assay that uses umbilical vein endothelium and peripheral blood mononuclear cells, a human vascular primary cell co-culture, with measurements taken at 24 hours after chemical dosing in a 96-well plate.BSK_SAg_Proliferation is an assay component in the BSK_SAg assay. It measures protein content, a form of viability reporter, as detected with absorbance signals by Sulforhodamine staining technology. Data from the assay component BSK_SAg_Proliferation was analyzed into 1 assay endpoint. This assay endpoint, BSK_SAg_Proliferation, was analyzed with bidirectional fitting relative to DMSO as the negative control and baseline of activity. Using a type of viability reporter, measures of total protein for gain or loss-of-signal activity can be used to understand the viability at the cellular-level. Furthermore, this assay endpoint can be referred to as a secondary readout, because this assay has produced multiple assay endpoints where this one serves a viability function. To generalize the intended target to other relatable targets, this assay endpoint is annotated to the cell cycle intended target family, where the subfamily is proliferation.
The levels of cell surface (or secreted, indicated by the prefix "s") biomarker endpoints were measured by ELISA. Overt cytotoxicity to cells in confluent adherent cultures (all systems other than the BT system) was assessed by measuring total protein levels using sulforhodamine B (SRB) staining in parallel cultures at the time of biomarker measurements, indicated as SRB endpoints. For proliferation assays for adherent cell types, individual cell types are cultured at sub-confluence and relative cell numbers quantified by SRB staining at time points optimized for each system (48 h: 3C and CASM3C systems; 72 h: BT and HDF3CGF systems; 96 h: SAg system). SRB was performed by staining cells with 0.1% SRB after fixation with 10% TCA and reading wells at 560 nm.Viability and proliferation of PBMC (T cells) was quantified by Alamar Blue reduction for the SAg and BT systems. For PBMC viability (referred to as PBMC Cytotoxicity within the assay endpoint names), cells were plated (75,000/well in a 96-well plate) and then chemical samples added for 1 h before addition of activators, SEB and TSST-1 (20 ng/mL final concentration each). Cells were incubated for 90 h. Then, Alamar Blue (20 uL/well) (Invitrogen, Cat DAL1100) was added for 6 h, and the plates were read with a fluorescence microplate reader at 546/580 nm (excitation/emission). For PBMC proliferation, cells were plated and activated as above but incubated for only 16 h prior to addition of Alamar Blue. Plates were read after 6 h.

SMILES | outcome | AC50
CC(C)N1C(=O)c2ccccc2NS1(=O)=O | inactive | –
Clc1nc(Cl)nc(Nc2ccccc2Cl)n1 | inactive | –
CCCCC(O)(Cn1cncn1)c1ccc(Cl)cc1Cl (stereo not given) | – | 29.9 µM (active)
CCCCOCN(C(=O)CCl)c1c(CC)cccc1CC | – | 22.2 µM (active)
COC(=O)NS(=O)(=O)c1ccc(N)cc1 | inactive | –
CC1(C)C(C(=O)OC(C#N)c2cccc(Oc3ccccc3)c2)C1(C)C (stereo not given) | – | 15.3 µM (active)
COc1cc(Cl)c(OC)cc1Cl | inactive | –
C=C(C)CN(CC)c1c([N+](=O)[O-])cc(C(F)(F)F)cc1[N+](=O)[O-] | – | 28.8 µM (active)
CC1(C)C(C=C(Cl)Cl)C1C(=O)OC(C#N)c1cccc(Oc2ccccc2)c1 (stereo not given) | – | 29.4 µM (active)
CC(C)N1C(=O)N(c2ccccc2)CSC1=NC(C)(C)C | – | 27.4 µM (active)
CCN(CC)c1nc(C)cc(OP(=S)(OC)OC)n1 | – | 37 µM (active)
CC(C)NC(=O)N1CC(=O)N(c2cc(Cl)cc(Cl)c2)C1=O | inactive | –
CS(=O)(=O)c1ccc(C(=O)C2C(=O)CCCC2=O)c([N+](=O)[O-])c1 | inactive | –
COC(=O)N(C(=O)N1CO[C@@]2(C(=O)OC)Cc3cc(Cl)ccc3C2=N1)c1ccc(OC(F)(F)F)cc1 | – | 7.29 µM (active)
CC(C)Nc1nc(Cl)nc(NC(C)C)n1 | inactive | –
COP(=O)(OC)O/C(C)=C/C(=O)N(C)C | inactive | –
CC(C)Oc1cccc(NC(=O)c2ccccc2C(F)(F)F)c1 | inactive | –
COP(=S)(OC)Oc1ccc([N+](=O)[O-])c(C)c1 | – | 24.9 µM (active)
CSC(=O)c1c(C(F)F)nc(C(F)(F)F)c(C(=O)SC)c1CC(C)C | – | 28.6 µM (active)
CO/N=C(/C1=NOCCO1)c1ccccc1Oc1ncnc(Oc2ccccc2Cl)c1F | – | 15.8 µM (active)

SMILES | outcome | AC50
O=c1n(Cl)c(=O)n(Cl)c(=O)n1Cl | inactive | –
N#CN=C1SCCN1Cc1ccc(Cl)nc1 | inactive | –
CC1(C)CON(Cc2ccccc2Cl)C1=O | inactive | –
CC(C)(C)C(=O)C(Oc1ccc(Cl)cc1)n1cncn1 (stereo not given) | inactive | –
Cc1cnc(C2=NC(C)(C(C)C)C(=O)N2)c(C(=O)O)c1 (stereo not given) | inactive | –
CN=C=S | – | 13.7 µM (active)
O=P(O)(O)CCCl | inactive | –
N#Cc1c(Cl)cccc1Cl | inactive | –
Nc1c(Cl)c(F)nc(OCC(=O)O)c1Cl | inactive | –
CCN(CC)C(=O)C(C)Oc1cccc2ccccc12 (stereo not given) | inactive | –
CCOP(=S)(OCC)Oc1nc(Cl)n(C(C)C)n1 | inactive | –
CCOC(=O)C(C)OC(=O)c1cc(Oc2ccc(C(F)(F)F)cc2Cl)ccc1[N+](=O)[O-] (stereo not given) | – | 30.9 µM (active)
COCC(C)N(C(=O)CCl)c1c(C)csc1C (stereo not given) | inactive | –
Nc1c(Cl)c(Cl)nc(C(=O)O)c1Cl | inactive | –
CCOc1nc(C(Cl)(Cl)Cl)ns1 | inactive | –
CS(=O)(=O)c1cc(C(F)(F)F)ccc1C(=O)c1cnoc1C1CC1 | inactive | –
O=C(Nc1ccccc1-c1ccc(Cl)cc1)c1cccnc1Cl | inactive | –
CCCC(=NOCC)C1=C(O)CC(CC(C)SCC)CC1=O (stereo not given) | inactive | –
COc1cc(OC)nc(NC(=O)NS(=O)(=O)c2ncccc2OCC(F)(F)F)n1 | inactive | –
N#Cc1c[nH]cc1-c1cccc2c1OC(F)(F)O2 | – | 20 µM (active)
